For 13 compounds, outcome and AC50 results are on record in PubChem BioAssay (EPA / NIEHS).

Experiment [1] concerns the target Agonist Androgen Response Element (ARE), AR (gene 367) (UniProt P10275). In words: OT_AR_ARELUC_AG_1440: Odyssey Thera (OT) 24-hour CHO-K1 Luciferase Assay for Agonist Androgen Response Element (ARE) (AID 2283379). The method, boiled down: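 Gain-of-signal reporter endpoint: cells (CHO-K1, hamster) are treated 24 h, luciferin/ATP reagent added, and luminescence compared with DMSO baseline.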

The target in experiment [2] is Estrogen receptor beta (Homo sapiens) (UniProt Q92731). In words: OT_ER_ERbERb_1440: Odyssey Thera (OT) 24-hour HEK293T Protein-Complementation Assay for Estrogen Receptor-beta/-beta Homodimer (AID 2283380).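 Also: scored as signal increase over DMSO baseline for both agonists and antagonists.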 The method, boiled down:
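HEK293T cells stably expressing ER beta LBD (aa 310-547) homodimer fragment-complementation reporter, dosed 24 h. Cells formaldehyde-fixed, Draq5-stained; gain in nuclear (agonist) or nuclear plus cytoplasmic (antagonist) fluorescence versus DMSO read by laser scanning cytometry.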

The target in experiment [3] is Estrogen receptor (Homo sapiens) (UniProt P03372). In words: OT_ERa_GFPERaERE_0480: Odyssey Thera (OT) 8-hour HeLa Transcription Induction Assay for Estrogen Receptor (AID 2283381; active = hit-call score of the fitted dose curve at least 0.9, where 1 is the maximum; inactive = score below 0.9). The method, boiled down: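 Human cervical HeLa cells were treated for 8 hours, after which ERE-driven GFP induction was measured by fluorescence microscopy; increases over DMSO baseline defined activity.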

For experiment [4] the target is unchanged. In words: OT_ERa_GFPERaERE_0120: Odyssey Thera (OT) 2-hour HeLa Transcription Induction Assay for Estrogen Receptor (AID 2283382). In short, it runs like this:
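Cells (human cervical HeLa) receive compound, incubate 2 hours, then are imaged for fluorescent reporter induction. Images are quantified by high content analysis, and activity is fitted as gain of signal against DMSO.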

The target in experiment [5] is Retinoic acid receptor RXR-alpha (Homo sapiens) (UniProt P19793). In words: OT_NURR1_NURR1RXRa_0480: Odyssey Thera (OT) 8-hour HEK293T Protein Complementation Assay for Nurr1/retinoid X receptor (RXR) (AID 2283385). In short, it runs like this: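 Interaction of bait and prey reconstitutes a functional reporter, whose fluorescence was measured in HEK293T cells dosed with compound for 8 hours. Signal gain relative to DMSO defined the single endpoint.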

The target is the same in experiment [6]. In words: OT_NURR1_NURR1RXRa_1440: Odyssey Thera (OT) 24-hour HEK293T Protein Complementation Assay for Nurr1/retinoid X receptor (RXR) (AID 2283386). In short, it runs like this: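 Steps: fragment-tagged Nurr1 and RXRα expressed in HEK293T; compounds added; after 24 h, complemented reporter quantified by fluorescence intensity; signal increase over DMSO fitted as the single endpoint.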

The target of experiment [7] is Peroxisome proliferator-activated receptor gamma (Homo sapiens) (UniProt P37231). Kind of experiment: OT_PPARg_PPARgSRC1_0480: Odyssey Thera (OT) 8-hour Protein-Complementation Assay for Peroxisome Proliferator-activated Receptor Gamma / SRC-1 Co-activator (AID 2283387).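 Also: nuclear to cytoplasmic split Venus YFP fluorescence ratio reporting PPARg SRC-1 interaction.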 In short, it runs like this:
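Read-out: 488 nm N/C fluorescence ratio from complemented Venus YFP fragments, ≥350 cells per image, gain-of-signal fitted against DMSO baseline. Fusions of PPARg/SRC-1 with IFP1/IFP2 expressed transiently in HEK293T; compounds applied 8 h.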

For experiment [8] the target is unchanged. Kind of experiment: OT_PPARg_PPARgSRC1_1440: Odyssey Thera (OT) 24-hour Protein-Complementation Assay for Peroxisome Proliferator-activated Receptor Gamma/ SRC-1 Co-activator (AID 2283388).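 Also: nuclear to cytoplasmic ratio of reconstituted Venus YFP fluorescence in fixed imaged cells.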 In short, it runs like this: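 Protein-fragment complementation between PPARg and coactivator SRC-1 was measured by fluorescence imaging in transiently transfected HEK293T cells after 24 h treatment. Signal was quantified as N/C ratio in the 488 nm channel, with DMSO as negative control.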

The nature of experiment [9]: CEETOX_H295R_11DCORT: CeeTox H295R High-throughput Steroidogenesis Assay for 11-Deoxycortisol (11DCORT) (AID 2283432; active = hit-call score of the fitted dose curve at least 0.9, where 1 is the maximum; inactive = score below 0.9;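 as to AC50: human adrenal H295R cells prestimulated with 10 µM forskolin for 48 h; 11-deoxycortisol secreted into the medium measured by LC-MS/MS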). As to conditions: actives raise or lower the signal. In short, it runs like this:
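H295R cells; 10 uM forskolin prestim 48 h; compound in 0.1% DMSO 48 h; media extracted with MTBE; 11-deoxycortisol by LC-MS/MS, 7-point standard curve; gain/loss vs DMSO baseline; viability by MTT in same wells.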

A short description of experiment [10]: CEETOX_H295R_OHPROG: CeeTox H295R High-throughput Steroidogenesis Assay for OH-Progesterone (OHPROG) (AID 2283435; active = hit-call score of the fitted dose curve at least 0.9, where 1 is the maximum; inactive = score below 0.9;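 as to AC50: human adrenal H295R cells primed 48 h with 10 µM forskolin; 17alpha-hydroxyprogesterone secreted into medium measured by HPLC-MS/MS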). As to conditions: actives raise or lower the signal. The method, boiled down: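 Steps: seed H295R cells and adhere overnight; stimulate with 10 uM forskolin for 48 h; replace with chemical-containing medium (0.1% DMSO) for 48 h; extract medium with MTBE; quantify 17alpha-hydroxyprogesterone by reverse-phase C18 HPLC-MS/MS against a 7-point curve.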

A short description of experiment [11]: CEETOX_H295R_ANDR: CeeTox H295R High-throughput Steroidogenesis Assay for Androstenedione (ANDR) (AID 2283436; active = hit-call score of the fitted dose curve at least 0.9, where 1 is the maximum; inactive = score below 0.9;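 also: human H295R adrenal cells exposed for 48 h with androstenedione measured in medium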). As to conditions: actives raise or lower the signal. In short, it runs like this:
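48 h chemical exposure, H295R cells, DMEM/F12 + ITS+ and Nu-Serum. Medium androstenedione: MTBE extraction, C18 reverse-phase HPLC, ESI+ MS/MS. Fit bidirectional vs DMSO; MTT viability in same wells.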

The nature of experiment [12]: CEETOX_H295R_CORTIC: CeeTox H295R High-throughput Steroidogenesis Assay for Corticosterone (CORTIC) (AID 2283437; active = hit-call score of the fitted dose curve at least 0.9, where 1 is the maximum; inactive = score below 0.9;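 also: corticosterone secreted into medium quantified by mass spectrometry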;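 as to AC50: human H295R adrenal cells prestimulated with forskolin before chemical exposure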). To be noted: actives raise or lower the signal. In short, it runs like this:
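48 h forskolin (10 uM) prestim, then 48 h chemical exposure, final DMSO 0.1%. Readout: corticosterone in medium by LC-MS/MS after MTBE extraction. Gain/loss fit vs DMSO; MTT viability in same wells.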

The target in experiment [13] is human Norepinephrine Transporter (NET), SLC6A2 (gene 6530) (UniProt P23975). In words: NVS_TR_hNET: NovaScreen (NVS) Transporter Assay for human Norepinephrine Transporter (NET) (AID 2283377).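 Also: cell-free membrane protein extracted from CHO cells expressing human NET; displacement of radioligand from human NET seen as loss of scintillation signal.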 The method, boiled down: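 CHO cell extracts expressing the transporter; tritiated or iodinated tracer displaced competitively; filtration plus scintillation readout at 1 h. Single-point duplicates at 25 uM, concentration series for follow-up; activity = signal drop relative to DMSO.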

Experiment [14] addresses human Serotonin Transporter (SERT), SLC6A4 (gene 6532) (UniProt P31645). Kind of experiment: NVS_TR_hSERT: NovaScreen (NVS) Transporter Assay for human Serotonin Transporter (SERT) (AID 2283372). The method, boiled down: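 Human platelet membrane preparation; displacement of radioligand from serotonin transporter measured after 1 h by filtration and scintillation counting. Single 25 uM duplicate screen, then concentration series for actives, with DMSO as negative baseline.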

Experiment [15] deals with human Dopamine Transporter (DAT), SLC6A3 (gene 6531) (UniProt Q01959). Kind of experiment: NVS_TR_hDAT: NovaScreen (NVS) Transporter Assay for human Dopamine Transporter (DAT) (AID 2283374).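 Also: activity means loss of bound radioligand signal relative to DMSO.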 The method, boiled down:
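hDAT membranes + tritiated/iodinated radioligand, competitive displacement; 1 h; filter scintillation readout. Single conc 25 uM (duplicate), then conc-response for actives. DMSO = negative control.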

Experiment [16] has as its target rat Serotonin Transporter (SERT), Slc6a4 (gene 25553) (UniProt P31652). In words: NVS_TR_rSERT: NovaScreen (NVS) Transporter Assay for rat Serotonin Transporter (SERT) (AID 2283375). The method, boiled down: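 Filtration-based radiodetection quantified loss of specific radioligand binding in rat forebrain membranes after 1 hour of chemical exposure, relative to DMSO. Chemicals were first tested in duplicate at 25 uM.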

For experiment [17], the target named is Norway rat Vesicular Monoamine Transporter (VMAT2), neurotransmitter transporter, Slc18a2 (gene 25549) (UniProt Q01827). In words: NVS_TR_rVMAT2: NovaScreen (NVS) Transporter Assay for Norway rat Vesicular Monoamine Transporter (VMAT2), neurotransmitter transporter (AID 2283376).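 Also: actives lower the bound radioligand signal below the DMSO level.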 The method, boiled down:
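Filter-based scintillation counting of radioligand bound to rat forebrain-derived VMAT2 protein, cell-free, 1 h post-dose. Signal loss relative to DMSO control scored; single-concentration duplicate screen (25 uM) followed by concentration-response testing of actives.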

The target of experiment [18] is Bile acid receptor (Homo sapiens) (UniProt Q96RI1). In words: OT_FXR_FXRSRC1_1440: Odyssey Thera (OT) 24-hour HEK293T Protein-Complementation Assay for Farnesoid X receptor/SRC-1 Co-activator (AID 2283384). In short, it runs like this: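 Measures ligand-driven FXR–SRC-1 co-activator recruitment in HEK293T via fragment complementation, fluorescence intensity at 24 h. DMSO served as negative control and baseline for gain-of-signal fitting.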

Where “and” joins values, the source holds several entries; their conditions need not be identical. Identical values can stand only once. Records with an inconclusive call do not appear. A structure can be active in one record and inactive in another. Calls of active or inactive are those of the source. The calls were made as follows, unless noted: active = hit-call score of the fitted dose curve at least 0.9, where 1 is the maximum; inconclusive = response in the unintended direction; inactive = score below 0.9.

Bile acid receptor (Homo sapiens), sequence (Q96RI1 whole entry, looked up, the tested form may be a part): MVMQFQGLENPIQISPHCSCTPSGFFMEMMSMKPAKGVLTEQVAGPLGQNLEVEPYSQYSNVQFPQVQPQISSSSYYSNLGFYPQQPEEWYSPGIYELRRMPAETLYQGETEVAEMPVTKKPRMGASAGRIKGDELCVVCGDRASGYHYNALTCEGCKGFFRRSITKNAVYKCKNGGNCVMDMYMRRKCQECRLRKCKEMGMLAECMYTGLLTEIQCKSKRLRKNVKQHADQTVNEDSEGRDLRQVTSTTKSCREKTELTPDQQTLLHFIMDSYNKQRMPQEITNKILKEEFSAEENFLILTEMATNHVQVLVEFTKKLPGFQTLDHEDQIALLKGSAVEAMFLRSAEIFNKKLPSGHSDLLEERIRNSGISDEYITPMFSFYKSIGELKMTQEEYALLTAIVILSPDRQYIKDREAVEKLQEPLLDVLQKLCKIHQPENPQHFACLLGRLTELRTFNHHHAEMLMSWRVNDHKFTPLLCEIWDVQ
Retinoic acid receptor RXR-alpha (Homo sapiens), sequence (P19793 whole entry, looked up): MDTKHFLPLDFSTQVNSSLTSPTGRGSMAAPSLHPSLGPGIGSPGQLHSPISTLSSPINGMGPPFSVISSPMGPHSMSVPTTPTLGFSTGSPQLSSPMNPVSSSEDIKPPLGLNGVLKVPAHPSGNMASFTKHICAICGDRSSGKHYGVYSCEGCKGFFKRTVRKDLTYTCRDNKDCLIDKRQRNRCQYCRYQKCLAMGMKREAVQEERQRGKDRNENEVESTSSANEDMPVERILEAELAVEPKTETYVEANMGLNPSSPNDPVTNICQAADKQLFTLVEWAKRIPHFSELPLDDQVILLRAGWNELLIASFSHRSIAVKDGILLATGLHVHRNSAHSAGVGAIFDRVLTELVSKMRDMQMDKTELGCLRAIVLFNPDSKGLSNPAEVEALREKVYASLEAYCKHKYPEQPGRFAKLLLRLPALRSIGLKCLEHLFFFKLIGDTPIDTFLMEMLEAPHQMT
Estrogen receptor beta (Homo sapiens), sequence (Q92731 whole entry, looked up, the tested form may be a part): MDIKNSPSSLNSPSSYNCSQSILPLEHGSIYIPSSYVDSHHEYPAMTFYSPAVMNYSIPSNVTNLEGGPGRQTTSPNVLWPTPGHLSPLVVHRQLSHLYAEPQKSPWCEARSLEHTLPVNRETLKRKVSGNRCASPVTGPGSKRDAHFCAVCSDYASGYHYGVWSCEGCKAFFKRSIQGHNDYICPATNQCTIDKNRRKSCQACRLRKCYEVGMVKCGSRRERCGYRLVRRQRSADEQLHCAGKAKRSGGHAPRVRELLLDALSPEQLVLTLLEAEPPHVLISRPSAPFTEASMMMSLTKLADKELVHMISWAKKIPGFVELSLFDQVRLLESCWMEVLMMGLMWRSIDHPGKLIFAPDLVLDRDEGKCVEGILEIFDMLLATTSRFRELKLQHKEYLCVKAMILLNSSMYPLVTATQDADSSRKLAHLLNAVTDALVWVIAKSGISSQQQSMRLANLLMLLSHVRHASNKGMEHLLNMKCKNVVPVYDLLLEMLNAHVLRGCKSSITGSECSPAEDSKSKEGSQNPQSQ
Peroxisome proliferator-activated receptor gamma (Homo sapiens), sequence (P37231 whole entry, looked up, the tested form may be a part): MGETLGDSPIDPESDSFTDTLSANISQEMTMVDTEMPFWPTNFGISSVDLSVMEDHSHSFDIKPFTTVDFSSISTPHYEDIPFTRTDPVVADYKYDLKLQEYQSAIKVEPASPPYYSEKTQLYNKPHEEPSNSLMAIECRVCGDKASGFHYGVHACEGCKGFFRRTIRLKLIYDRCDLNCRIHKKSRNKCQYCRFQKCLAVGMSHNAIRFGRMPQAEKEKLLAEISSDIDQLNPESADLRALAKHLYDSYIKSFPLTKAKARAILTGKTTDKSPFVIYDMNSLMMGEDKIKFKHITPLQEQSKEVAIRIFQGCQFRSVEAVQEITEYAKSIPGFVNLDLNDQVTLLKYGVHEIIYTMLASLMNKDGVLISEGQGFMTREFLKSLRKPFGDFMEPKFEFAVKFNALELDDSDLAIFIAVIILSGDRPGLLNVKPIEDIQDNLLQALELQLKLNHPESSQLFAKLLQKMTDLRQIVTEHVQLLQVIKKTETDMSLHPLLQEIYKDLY
Estrogen receptor (Homo sapiens), sequence (P03372 whole entry, looked up): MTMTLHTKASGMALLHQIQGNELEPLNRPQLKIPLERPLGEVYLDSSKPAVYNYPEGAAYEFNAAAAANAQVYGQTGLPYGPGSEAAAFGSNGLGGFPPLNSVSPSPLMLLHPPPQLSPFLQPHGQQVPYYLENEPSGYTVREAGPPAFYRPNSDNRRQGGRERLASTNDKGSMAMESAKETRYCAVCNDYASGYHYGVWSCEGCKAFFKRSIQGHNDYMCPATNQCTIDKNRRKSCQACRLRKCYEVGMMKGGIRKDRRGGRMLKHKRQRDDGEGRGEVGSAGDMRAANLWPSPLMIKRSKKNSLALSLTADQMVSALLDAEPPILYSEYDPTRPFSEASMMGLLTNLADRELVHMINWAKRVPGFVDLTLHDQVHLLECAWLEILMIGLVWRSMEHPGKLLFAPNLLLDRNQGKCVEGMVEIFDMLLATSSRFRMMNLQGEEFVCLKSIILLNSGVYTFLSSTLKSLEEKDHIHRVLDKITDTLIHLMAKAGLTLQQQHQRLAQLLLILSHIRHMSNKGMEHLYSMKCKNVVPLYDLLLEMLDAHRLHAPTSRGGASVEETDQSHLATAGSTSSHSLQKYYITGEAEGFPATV
Agonist Androgen Response Element (ARE), AR (gene 367), sequence (P10275 whole entry, looked up): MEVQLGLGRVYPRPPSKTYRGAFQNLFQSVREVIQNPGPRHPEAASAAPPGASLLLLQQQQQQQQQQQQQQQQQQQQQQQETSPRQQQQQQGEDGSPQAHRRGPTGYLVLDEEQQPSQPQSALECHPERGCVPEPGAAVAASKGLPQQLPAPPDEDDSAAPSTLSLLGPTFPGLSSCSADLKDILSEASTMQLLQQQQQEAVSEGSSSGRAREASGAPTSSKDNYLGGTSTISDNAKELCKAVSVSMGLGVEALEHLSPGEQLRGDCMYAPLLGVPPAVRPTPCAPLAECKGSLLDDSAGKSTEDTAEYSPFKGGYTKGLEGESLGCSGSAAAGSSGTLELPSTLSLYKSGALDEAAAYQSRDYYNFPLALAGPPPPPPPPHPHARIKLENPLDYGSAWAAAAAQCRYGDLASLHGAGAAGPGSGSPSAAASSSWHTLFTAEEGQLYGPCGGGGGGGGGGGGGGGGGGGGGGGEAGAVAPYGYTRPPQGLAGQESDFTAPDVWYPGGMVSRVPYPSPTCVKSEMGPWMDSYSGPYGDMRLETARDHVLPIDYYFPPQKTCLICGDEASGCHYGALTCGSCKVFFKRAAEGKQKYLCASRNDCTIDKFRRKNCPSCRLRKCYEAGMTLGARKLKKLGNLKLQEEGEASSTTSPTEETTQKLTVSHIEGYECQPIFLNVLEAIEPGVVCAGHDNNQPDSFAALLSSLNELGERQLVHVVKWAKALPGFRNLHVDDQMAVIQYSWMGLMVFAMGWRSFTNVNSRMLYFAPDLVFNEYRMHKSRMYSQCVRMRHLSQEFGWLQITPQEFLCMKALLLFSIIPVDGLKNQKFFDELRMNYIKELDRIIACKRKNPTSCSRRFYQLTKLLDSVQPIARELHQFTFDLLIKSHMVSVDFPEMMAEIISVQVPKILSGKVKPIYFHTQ
human Norepinephrine Transporter (NET), SLC6A2 (gene 6530), sequence (P23975 whole entry, looked up): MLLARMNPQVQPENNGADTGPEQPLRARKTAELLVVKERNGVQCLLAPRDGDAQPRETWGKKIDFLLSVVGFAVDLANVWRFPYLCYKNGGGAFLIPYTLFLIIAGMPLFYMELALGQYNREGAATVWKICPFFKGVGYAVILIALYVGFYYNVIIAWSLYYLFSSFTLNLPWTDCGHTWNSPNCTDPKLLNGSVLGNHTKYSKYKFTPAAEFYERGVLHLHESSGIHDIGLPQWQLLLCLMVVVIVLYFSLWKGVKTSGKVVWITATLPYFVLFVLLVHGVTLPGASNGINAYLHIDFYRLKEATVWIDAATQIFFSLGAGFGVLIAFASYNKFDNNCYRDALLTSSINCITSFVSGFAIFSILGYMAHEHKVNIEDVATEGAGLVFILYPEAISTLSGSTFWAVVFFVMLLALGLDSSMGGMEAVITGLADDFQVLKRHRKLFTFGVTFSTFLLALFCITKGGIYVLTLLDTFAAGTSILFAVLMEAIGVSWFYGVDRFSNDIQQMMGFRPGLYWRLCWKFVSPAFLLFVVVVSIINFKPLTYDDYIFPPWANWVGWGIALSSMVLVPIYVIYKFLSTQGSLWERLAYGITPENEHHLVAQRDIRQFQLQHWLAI
human Dopamine Transporter (DAT), SLC6A3 (gene 6531), sequence (Q01959 whole entry, looked up): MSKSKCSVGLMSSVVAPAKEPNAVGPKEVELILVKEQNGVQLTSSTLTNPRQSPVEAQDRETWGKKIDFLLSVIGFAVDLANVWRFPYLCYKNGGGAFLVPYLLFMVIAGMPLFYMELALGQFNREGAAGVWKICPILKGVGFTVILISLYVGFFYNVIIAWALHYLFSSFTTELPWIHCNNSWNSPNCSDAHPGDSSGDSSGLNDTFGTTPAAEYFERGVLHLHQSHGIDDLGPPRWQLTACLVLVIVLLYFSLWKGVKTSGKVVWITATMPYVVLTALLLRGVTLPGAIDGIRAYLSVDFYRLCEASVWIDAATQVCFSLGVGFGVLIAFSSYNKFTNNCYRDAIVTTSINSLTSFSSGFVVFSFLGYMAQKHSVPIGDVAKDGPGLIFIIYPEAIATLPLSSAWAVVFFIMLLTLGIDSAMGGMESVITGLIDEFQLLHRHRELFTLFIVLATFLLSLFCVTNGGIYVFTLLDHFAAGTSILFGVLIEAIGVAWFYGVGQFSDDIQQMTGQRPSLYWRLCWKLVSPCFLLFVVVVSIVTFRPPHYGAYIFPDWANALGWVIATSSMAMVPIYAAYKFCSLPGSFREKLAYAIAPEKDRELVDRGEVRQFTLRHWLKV

With `C#CCN1C(=O)COc2cc(F)c(N3C(=O)C4=C(CCCC4)C3=O)cc21`, the result in [1], in experiment [2], in [3], in [4], in experiment [5] and in experiment [6] was inactive. The result in [7], in [8], in [9], in experiment [10], in experiment [11] and in [12] was inactive.

For orientation: AC50 means the concentration at which the activity in the assay is half-maximal. As to `N#CN`, in experiment [13], the AC50 is 13 µM (active). In addition, the call in experiment [2], in experiment [3], in [4], in experiment [5], in [7] and in experiment [8] was inactive.

`CCCN(CCOc1c(Cl)cc(Cl)cc1Cl)C(=O)n1ccnc1`: the AC50 in [14] was 2.17 µM (active); in experiment [15], 6.06 µM (active); in experiment [16], 3.82 µM (active); in experiment [17] it was 7.49 µM (active); in [13], 5.14 µM (active); in experiment [18], 12.4 µM (active). Also, the results for the AC50 in [5], in [9] and in experiment [12] were 11.9 µM (active), 0.374 µM (active) and 0.0122 µM (active), respectively. The outcome in experiment [2], in [6], in experiment [7], in experiment [8] and in experiment [10] was inactive.

For the compound `CC1(c2ccc(Oc3ccccc3)cc2)OC(=O)N(Nc2ccccc2)C1=O` (centres undefined), the compound was classed as inactive in experiment [2], in experiment [3], in experiment [4], in experiment [7] and in experiment [8]. Also, the AC50 in experiment [18] was 1.68 µM (active).

`Cc1[nH]c(=O)n(C(C)(C)C)c(=O)c1Cl`: the outcome in [1], in experiment [3], in [4], in experiment [18], in [5] and in [6] was inactive. The compound was classed as inactive in experiment [7] and in experiment [8].

Consider `CC(C)(C)C(O)C(Oc1ccc(Cl)cc1)n1cncn1` (centres undefined), for which the AC50 in experiment [2] was 55.6 µM (active); in [10], 18.3 µM (active) and 3.14 µM (active) and 3.31 µM (active). Also, the result in experiment [5], in experiment [6], in [7], in [8] and in experiment [10] was inactive.

In the case of `OCCOc1ccccc1`, the outcome in [2], in experiment [3], in experiment [4], in experiment [18], in experiment [5] and in experiment [6] was inactive. Moreover, the call in experiment [7] and in experiment [8] was inactive.

Turning to `CCOCN(C(=O)CCl)c1c(C)cccc1CC`, the result in experiment [2], in [3], in experiment [4], in experiment [5], in experiment [6] and in experiment [7] was inactive. Moreover, the compound was classed as inactive in experiment [8]. The concentration at half-maximal activity (AC50) in experiment [5] was 0.654 µM (active).

Take `O=C(O)CCCOc1ccc(Cl)cc1Cl`: the compound was classed as inactive in experiment [1], in experiment [2], in experiment [5], in experiment [6], in experiment [7] and in experiment [8].

Take `CNC(=O)Oc1cccc(N=CN(C)C)c1`: the compound was classed as inactive in experiment [2], in experiment [3], in [4], in experiment [7], in [8] and in [10].

`C[C@H]1[C@H](c2ccc(Cl)cc2)SC(=O)N1C(=O)NC1CCCCC1`: the outcome in experiment [1], in [2], in [3], in experiment [4], in experiment [6] and in experiment [7] was inactive. In addition, the compound was classed as inactive in experiment [8], in [9], in [10], in [11] and in experiment [12].

With `COc1nn(CSP(=S)(OC)OC)c(=O)s1`, the compound was classed as inactive in experiment [2], in [3], in experiment [4], in [18], in experiment [6] and in experiment [7]. Moreover, the compound was classed as inactive in [8] and in experiment [9]. The AC50 was 13.6 µM (active) in experiment [10] and 33.1 µM (active) in [12].

Take `CN1CSC(=S)N(C)C1`: the compound was classed as inactive in experiment [2], in [3], in [4], in experiment [18], in [7] and in experiment [8].
